# SW480 rerep: DNA re-replication induction in SW480 cells | Potency, µM (titrated, usually from 46.1 µM), for the others: at the highest dose re-replication activation, usual class: activators | hit rate 1.8% among 340,000 | SW480 DNA re-replication, Hoechst DNA content imaging, 48 h | AID 624297; further: potency means the concentration at half of the fitted maximal effect; % of control where 0% means no effect; nearly all actives have a fitted effect of over 55% in size
#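 250 cells/well; 23 nL cpd via pin tool; 48 hr, 37 C, 5% CO2; Hoechst 40 min; imager read of total nuclear intensity, ex 405/em 500-530 nm.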
# MCF10A rerep: inducers of DNA re-replication in MCF 10A breast cells | MCF 10A DNA re-replication, Hoechst nuclear intensity, 48 h | Potency, µM (highest dose often 46.1 µM), without a hit: at the top dose activity, positive = re-replication, hits mostly activators | AID 624296 | hit rate 2.9% among 350,000; further: potency means the concentration at half of the fitted maximal effect; % of control where 0% means no effect; nearly all actives have a fitted effect of over 50% in size
# KCNH2 WT inh: inhibitors of human wildtype KCNH2 potassium channel | Q12809 | U2OS, BacMam KCNH2, thallium flux FluxOr; hits give low values | activity change, % at 1.84 µM | hit rate 0.37% among 340,000;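 active means maximum activity change below -70%; inconclusive means maximum activity change between -70% and -50%; inactive means maximum activity change above -50%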; further: on the % scale 0 is the no-effect control and ±100 the full control effect
#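 U2OS cells were transduced with wild-type KCNH2 virus (2.03 x 10^8 / mL) for 4 h at room temperature, then cultured overnight at 37 C. Thallium flux was read with FluxOr dye. Rate constants were normalized to DMSO controls.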
# KCNH2 3.1 inh: KCNH2 3.1 (human) potassium channel inhibition; hit rate 0.95% among 340,000; activity change, % (tested at about 1.8 µM); AID 720553; U2OS KCNH2 3.1, thallium flux FluxOr; hits give low values;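 active means maximum activity change below -70%; inconclusive means maximum activity change from -70% to -50%; inactive means maximum activity change above -50%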;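 further: thallium influx rate constant from kinetic fluorescence after stimulation buffer; on the % scale 0 is the no-effect control and ±100 the full control effect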
#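 Kinetic fluorescence (2 min after stimulation buffer) measures Tl+ influx through KCNH2 3.1 expressed by viral transduction in U2OS cells; the rate constant is normalized against DMSO controls serving as positive and negative references.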
# KB-V1 cytotox: kills drug-selected multidrug resistant KB-V1 cells; KB-V1 MDR cells viability, CellTiter-Glo, 72 h; Potency, µM (highest dose often 46.1 µM), usual class: cytotoxic; hit rate 3.4% among 400,000; AID 1347076; further: potency means the concentration at half of the fitted maximal effect; on the % scale 0 is the no-effect control and ±100 the full control effect; nearly all actives have a fitted effect of over 60% in size
#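 Cytotoxicity via CellTiter-Glo luminescence after 72 h compound exposure at 37 degrees C. Cells: drug-selected KB-V1 line, DMEM phenol-red free plus 10% FBS. Compounds tested at multiple concentrations; normalized data fitted to concentration-effect curves.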
# KB-3-1 cytotox: KB-3-1 parental cell cytotoxicity; KB-3-1 viability, CellTiter-Glo ATP luminescence, 72 h; Potency, µM (titrated, usually from 46.1 µM), most hits filed as cytotoxic; hit rate 1.4% among 400,000; AID 1347075; further: potency means the concentration at half of the fitted maximal effect; on the % scale 0 is the no-effect control and ±100 the full control effect; nearly all actives have a fitted effect of over 60% in size
#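 Cells are dispensed, compounds pinned in, plates held at 37 °C for 72 h, then CellTiter-Glo is added and luminescence read after 10 minutes. Cell line: parental KB-3-1 in phenol-red-free DMEM, 10% FBS.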
# The depositor's hits bear a star; i = inactive; ? = inconclusive; / = no result shown; [ ] = another dose, or the depositor's remark. Compounds with a hit are over-represented: about 7.6% of the library has one in this group of screens. Unless noted, the call rests on the fitted dose curve; in most records, active means well fitted curve in the direction sought with a large enough effect; inconclusive means small, poorly fitted or top-dose-only effect, or another doubt; inactive means no such curve, though single readings can be large; an effect the other way counts as inactive or inconclusive.
SMILES,SW480 rerep,MCF10A rerep,KCNH2 WT inh,KCNH2 3.1 inh,KB-V1 cytotox,KB-3-1 cytotox
CC1Cc2ccccc2N1C(=O)c1cc2c(=O)n3ccccc3nc2n1C (stereo unspecified),14%,?,-7,3,5.8µM*,?
COc1cc2c(NC3CCN(C)CC3)nc(N3CCCN(C)CC3)nc2cc1OCCCCN(C)C,/,/,/,/,i,16µM*
CC1(C)CC(=O)c2c(oc3c(Cl)cc(NS(=O)(=O)c4ccc(Cl)cc4)cc23)C1,/,/,/,/,i,i
O=C(NCc1ccccc1)c1ccc(NC(=O)C2CCCO2)cc1 (stereo unspecified),-3%,0%,-1,-4,i,i
COc1cc(OC)c(/C=C/c2cc3c4ccccc4ccc3[n+](C)c2)c(OC)c1,/,/,/,/,i,8.2µM*
CC(C(=O)Nc1ccc(Cl)cc1Cl)N1C(=O)NC2(CCCC2)C1=O (stereo unspecified),2%,19%,-5,4,?,i
COc1ccccc1NC(=O)c1nnn(Cc2ccccc2)c1NC(=O)C(F)(F)F,-4%,15%,-9,-9,21µM*,18µM*
NC(=O)c1nc2c([nH]c1=O)CCCC2,/,/,-6,15,i,i
Cc1nc(N2CCC(C)CC2)c2c(C)c(C(=O)Nc3ccccc3C(F)(F)F)sc2n1,1%,9.2µM*,-2,/,i,i
CC(=O)NCCc1csc(-c2ccccc2)n1,?,6.5µM*,4,15,i,i
Cc1ccc(S(=O)(=O)Oc2cccc([N+](=O)[O-])c2)cc1,?,?,-4,-17,i,i
Cc1cc(C)c(NC(=O)CSc2nnc(-c3ccncc3)n2Cc2ccco2)c(Cl)c1,-4%,0%,15,5,23µM*,?
Cc1cccc(NC(=S)N2CCn3cccc3C2c2cccnc2)c1 (stereo unspecified),-6%,-1%,0,13,16µM*,i
CC(C)Nc1cccc(S(=O)(=O)N2CCCN(S(=O)(=O)c3ccc4c(c3)OCCO4)CC2)c1,/,/,/,/,i,i
COc1ccc(-c2cc(C(=O)N3CCN(c4cccc(C)c4C)CC3)c3ccccc3n2)cc1OC,?,?,-15,-13,i,i
CN(C1=NS(=O)(=O)c2ccccc21)c1ccc(OC(=O)c2ccccc2F)cc1,/,/,-33,-4,i,i
CCc1ccc(C(=O)c2oc3nc(C)cc(C)c3c2N)cc1,16µM*,7.3µM*,-8,14,2.6µM*,i
CCOC(=O)COc1coc(CN2CCN(c3ccc(F)cc3)CC2)cc1=O,3%,-2%,-22,2,i,?
Cc1n[nH]c(C)c1Sc1ccccc1N=Cc1cc(Cl)cc([N+](=O)[O-])c1O,-4%,?,-133*,-5,i,i
CC(NC(=O)C1CCN(S(=O)(=O)c2cccc3nonc23)CC1)c1ccccc1 (stereo unspecified),5%,11%,0,-1,i,i
O=C(COC(=O)c1cc(-c2cccc(Br)c2)nc2ccccc12)NCC1CCCO1 (stereo unspecified),?,?,3,-17,i,?
O=C1c2oc3ccccc3c(=O)c2C(c2cccnc2)N1Cc1ccco1 (stereo unspecified),-9%,17%,-1,27,7.3µM*,i
Cc1cccc(N2CCN(C(=O)CCCSc3nc4ccccc4[nH]3)CC2)c1C,4%,-6%,6,-1,5.8µM*,i
COc1ccc(C(=O)NCC(=O)N2CCN(c3ncccn3)CC2)cc1OC,-4%,-2%,3,4,i,i
COc1cccc(/C=N/n2c(C)nc3ccccc32)c1OC,2%,11%,9,19,12µM*,i
SMILES,SW480 rerep,MCF10A rerep,KCNH2 WT inh,KCNH2 3.1 inh,KB-V1 cytotox,KB-3-1 cytotox
CC1CCN(S(=O)(=O)c2ccc3c(c2)c(=O)c(C(=O)NCc2ccc(Cl)cc2)cn3C)CC1,/,/,/,/,i,i
Cc1nc(SCC(=O)N(CC(C)C)C2CCS(=O)(=O)C2)c2c(C)c(C)sc2n1 (stereo unspecified),-6%,2%,-10,-1,3.7µM*,?
CCn1c(C)c(C)c2cc(C(=O)N3CCc4ccccc4C3)ccc21,?,3.7µM*,-19,-9,?,13µM*
COc1ccc(-c2nc(C)c(CCNC(=O)c3cccc(C)c3)s2)cc1OC,/,/,/,/,?,i
CCn1nnc(-c2ccccc2NC(=O)c2cc(OC)cc(OC)c2)n1,17%,19%,-3,-8,i,i
CCOC(=O)C1=C(Nc2ccccc2)CC(C)(O)C(C(=O)OCC)C1c1ccc(Br)cc1 (stereo unspecified),?,5%,-2,-4,23µM*,?
Cc1ccc(CN2CCN(Cc3cc(=O)c4ccccc4[nH]3)CC2CCO)o1 (stereo unspecified),-38%,194%[9.22 µM],-118*,-2,?,i
C[C@H](CO)N1C[C@H](C)[C@@H](CN(C)S(=O)(=O)c2ccc(Cl)cc2)Oc2ccc(NS(=O)(=O)c3ccccc3)cc2CC1=O,-4%,6%,?,?,?,i
Cc1ccc(-n2c(C)nc3c(cnn3-c3ccccc3Cl)c2=O)cc1C,3%,0%,-15,6,21µM*,?
CC(CN(C)C)CN1c2ccccc2Sc2ccc(C(F)(F)F)cc21 (stereo unspecified),?,11%,/,/,/,/
COC(=O)c1c(NC(=O)c2ccc(C)cc2)sc(Cc2ccccc2)c1C,0%,20%,-7,1,i,i
CCOC(=O)Cn1nnnc1CN(Cc1ccc(OC)cc1)Cc1cc2cc(CC)ccc2[nH]c1=O,1%,-1%,10,-20,i,i
COc1ccc(CN2CCN(c3cc(C)nc4c5c(C)cc(C)nc5nn34)CC2)cc1F,9%,4%,-4,-10,2.3µM*,i
COc1ccc(/C=N/N2CCN(c3ccc(Cl)cc3)CC2)cc1O,-2%,7%,-2,-7,i,i
CCOC(=O)C(CC)(CC)C(=O)/C=C/c1cccc(Br)c1,?,18µM*,-9,-4,?,?
CCc1ccc(Sc2cc(C(=O)NCc3ccccc3OC)c3ccccc3n2)cc1,/,/,/,/,?,i
COc1ccc(-n2c(=O)c(CCC(=O)N(C)Cc3ccccc3C)nc3ccccc32)cc1,-8%,-19%,5,-1,i,i
Cc1ccc(-c2noc(CSc3nnc(Cc4ccccc4)n3-c3cccc(C)c3)n2)cc1,18%,18µM*,-44,1,i,?
CC(C)n1cc(CN2CCC(C(=O)Nc3cccc(-c4cccc(Cl)c4)c3)CC2)cn1,3.3µM*,18µM*,31,-25,?,?
